Measured values as given in PubChem BioAssay (EPA / NIEHS).
Records with an inconclusive call do not appear. The source made the active and inactive calls. Rule for the calls: active = hit-call score of the fitted dose curve at least 0.9, where 1 is the maximum; inconclusive = response in the unintended direction; inactive = score below 0.9.

Experiments:
[1] = target: T1, Estrogen receptor (Homo sapiens) + Estrogen receptor beta (Homo sapiens) (UniProt P03372+Q92731); assay: OT_ER_ERaERb_0480: Odyssey Thera (OT) 8-hour HEK293T Protein-Complementation Assay for Estrogen Receptor-alpha/-beta Heterodimer (AID 2283352)
T1 sequence (P03372 whole entry, looked up, the tested form may be a part): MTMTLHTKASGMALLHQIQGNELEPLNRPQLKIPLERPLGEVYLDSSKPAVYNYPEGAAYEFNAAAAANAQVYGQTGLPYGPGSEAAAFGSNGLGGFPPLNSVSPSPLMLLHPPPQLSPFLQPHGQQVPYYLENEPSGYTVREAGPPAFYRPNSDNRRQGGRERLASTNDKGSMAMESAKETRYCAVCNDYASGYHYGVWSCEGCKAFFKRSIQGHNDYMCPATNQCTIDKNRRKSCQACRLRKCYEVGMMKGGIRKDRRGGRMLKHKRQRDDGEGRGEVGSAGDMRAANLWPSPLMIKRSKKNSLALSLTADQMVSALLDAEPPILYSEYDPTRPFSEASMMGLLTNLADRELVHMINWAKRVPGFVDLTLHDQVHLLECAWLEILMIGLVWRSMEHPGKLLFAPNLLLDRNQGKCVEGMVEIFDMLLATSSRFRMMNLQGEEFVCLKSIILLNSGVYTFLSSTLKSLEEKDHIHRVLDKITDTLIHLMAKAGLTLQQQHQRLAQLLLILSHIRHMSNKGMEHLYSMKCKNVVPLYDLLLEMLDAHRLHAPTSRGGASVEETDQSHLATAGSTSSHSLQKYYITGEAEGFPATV
T1 sequence (Q92731 whole entry, looked up, the tested form may be a part): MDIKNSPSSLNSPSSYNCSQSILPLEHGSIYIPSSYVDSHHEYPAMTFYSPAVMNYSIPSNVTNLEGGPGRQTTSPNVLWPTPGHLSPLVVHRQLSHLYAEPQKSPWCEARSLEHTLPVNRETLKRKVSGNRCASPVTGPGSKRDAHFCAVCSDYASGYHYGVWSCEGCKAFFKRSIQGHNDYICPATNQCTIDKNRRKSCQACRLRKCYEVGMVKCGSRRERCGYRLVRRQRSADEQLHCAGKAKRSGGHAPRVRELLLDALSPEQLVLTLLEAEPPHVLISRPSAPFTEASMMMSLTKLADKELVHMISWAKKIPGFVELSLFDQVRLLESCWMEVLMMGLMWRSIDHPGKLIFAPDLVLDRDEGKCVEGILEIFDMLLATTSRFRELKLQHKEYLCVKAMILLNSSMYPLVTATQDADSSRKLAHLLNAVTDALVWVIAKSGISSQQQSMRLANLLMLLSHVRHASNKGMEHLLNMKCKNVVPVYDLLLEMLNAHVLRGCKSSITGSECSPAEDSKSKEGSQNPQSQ
In short: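 HEK293T protein-fragment complementation assay of ER-alpha/ER-beta LBD heterodimerisation, read 8 h after dosing. Mean nuclear/cytoplasmic fluorescence intensity measured by laser scanning cytometry; gain of signal fitted relative to DMSO.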

[2] = target: Estrogen receptor beta (Homo sapiens) (UniProt Q92731); assay: OT_ER_ERbERb_0480: Odyssey Thera (OT) 8-hour HEK293T Protein-Complementation Assay for Estrogen Receptor-beta/-beta Homodimer (AID 2283357);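 note: active means signal gain over DMSO baseline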
Chain of Estrogen receptor beta (Homo sapiens) (Q92731 whole entry, looked up, the tested form may be a part): as above
In short: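 ER-beta LBD homodimer PCA stably expressed in HEK293T; 8 h compound exposure, then formaldehyde fixation and Draq5 staining. Gain in nuclear/cytoplasmic fluorescence intensity versus DMSO vehicle, read on laser scanning cytometer.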

[3] = target: T1, Estrogen receptor (Homo sapiens) + Estrogen receptor beta (Homo sapiens); assay: OT_ER_ERaERb_1440: Odyssey Thera (OT) 24-hour HEK293T Protein-Complementation Assay for Estrogen Receptor-alpha/-beta Homodimer (AID 2283356);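 note: heteromer of ER alpha and ER beta binding domains; hits raise reporter fluorescence and both agonists and antagonists give an increase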
In short: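 HEK293T stably expressing a PCA of ER alpha LBD (aa 310-547) and ER beta LBD (aa 263-489). After 24 h compound exposure, mean fluorescence intensity in nucleus (agonists) or nucleus and cytoplasm (antagonists) measured by laser scanning cytometry versus vehicle.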

[4] = target: Retinoic acid receptor alpha (Homo sapiens) (UniProt P10276); assay: NVS_NR_hRARa_Agonist: NovaScreen (NVS) Nuclear Receptor Binding Assay for human Retinoic Acid Alpha Receptor Agonism (RAR) (AID 2283361)
In short: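 Agonist-mode TR-FRET binding format using extracted protein, measured at 2 h post-dosing. Initial duplicate single-point screen at 25 uM preceded concentration series for actives; activity was normalized to DMSO baseline.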

[5] = target: Glucocorticoid receptor (Homo sapiens) (UniProt P04150); assay: NVS_NR_hGR: NovaScreen (NVS) Nuclear Receptor Binding Assay for human Glucocorticoid Receptor (GR) (AID 2283363);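 for AC50: activity is loss of specific radioligand binding signal relative to DMSO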
Chain of Glucocorticoid receptor (Homo sapiens) (P04150 whole entry, looked up): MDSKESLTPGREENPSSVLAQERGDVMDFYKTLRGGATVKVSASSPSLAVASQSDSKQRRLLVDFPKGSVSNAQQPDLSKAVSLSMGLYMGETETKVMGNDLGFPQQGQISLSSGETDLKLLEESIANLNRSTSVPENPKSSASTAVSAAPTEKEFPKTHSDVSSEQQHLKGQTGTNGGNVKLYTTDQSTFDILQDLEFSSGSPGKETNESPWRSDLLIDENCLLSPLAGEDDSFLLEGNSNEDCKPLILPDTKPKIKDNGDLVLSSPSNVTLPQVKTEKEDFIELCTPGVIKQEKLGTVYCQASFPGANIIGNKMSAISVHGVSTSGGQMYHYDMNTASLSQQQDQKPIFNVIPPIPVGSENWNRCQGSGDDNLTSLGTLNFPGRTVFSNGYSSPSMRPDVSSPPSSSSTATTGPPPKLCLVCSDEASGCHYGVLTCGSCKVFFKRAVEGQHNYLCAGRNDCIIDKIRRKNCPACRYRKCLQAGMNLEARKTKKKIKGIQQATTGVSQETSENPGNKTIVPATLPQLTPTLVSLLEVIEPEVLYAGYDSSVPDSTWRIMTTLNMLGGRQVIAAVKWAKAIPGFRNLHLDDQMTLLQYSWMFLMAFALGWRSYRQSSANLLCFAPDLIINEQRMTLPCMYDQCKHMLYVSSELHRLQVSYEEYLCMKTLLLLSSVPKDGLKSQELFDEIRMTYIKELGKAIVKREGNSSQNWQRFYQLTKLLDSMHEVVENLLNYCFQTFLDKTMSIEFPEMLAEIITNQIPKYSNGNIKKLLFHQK
In short: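 Compounds first tested in duplicate at 25 uM, actives followed up in concentration series. Binding to extracted GR protein measured as competitive radioligand displacement, filter scintillation read 16 h post-dosing, normalised to DMSO.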

[6] = target: Peroxisome proliferator-activated receptor gamma (Homo sapiens) (UniProt P37231); assay: NVS_NR_hPPARg: NovaScreen (NVS) Nuclear Receptor Binding Assay for human Peroxisome Proliferator-activated Receptor gamma (PPARg) (AID 2283370)
Chain of Peroxisome proliferator-activated receptor gamma (Homo sapiens) (P37231 whole entry, looked up): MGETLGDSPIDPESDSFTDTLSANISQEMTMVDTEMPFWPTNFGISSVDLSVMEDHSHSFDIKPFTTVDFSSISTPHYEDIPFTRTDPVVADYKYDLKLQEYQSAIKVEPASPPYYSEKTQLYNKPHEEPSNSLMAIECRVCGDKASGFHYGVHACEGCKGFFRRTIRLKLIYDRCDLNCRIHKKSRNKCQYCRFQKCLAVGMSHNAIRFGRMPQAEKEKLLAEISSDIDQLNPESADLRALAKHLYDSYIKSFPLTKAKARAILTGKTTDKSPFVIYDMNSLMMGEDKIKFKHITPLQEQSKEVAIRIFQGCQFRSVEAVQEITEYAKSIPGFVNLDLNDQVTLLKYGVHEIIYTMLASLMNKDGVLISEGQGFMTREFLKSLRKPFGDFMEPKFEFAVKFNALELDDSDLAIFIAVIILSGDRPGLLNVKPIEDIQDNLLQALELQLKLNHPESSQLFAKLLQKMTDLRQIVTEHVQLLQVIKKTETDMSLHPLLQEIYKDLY
In short: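 Cell-free fluorescence polarization binding to human PPARg protein, read 2 h after dosing. Primary screen in duplicate at 25 uM, actives followed in concentration series; loss of signal relative to DMSO scored.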

[7] = target: Androgen Receptor/SRC-1 Co-activator, AR (gene 367) (UniProt P10275); assay: OT_AR_ARSRC1_0960: Odyssey Thera (OT) 16-hour HEK293T Protein-Complementation Assay for Androgen Receptor/SRC-1 Co-activator (AID 2283353);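 note: actives raise the signal above DMSO so potency reflects increased AR and SRC-1 complex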
Chain of Androgen Receptor/SRC-1 Co-activator, AR (gene 367) (P10275 whole entry, looked up, the tested form may be a part): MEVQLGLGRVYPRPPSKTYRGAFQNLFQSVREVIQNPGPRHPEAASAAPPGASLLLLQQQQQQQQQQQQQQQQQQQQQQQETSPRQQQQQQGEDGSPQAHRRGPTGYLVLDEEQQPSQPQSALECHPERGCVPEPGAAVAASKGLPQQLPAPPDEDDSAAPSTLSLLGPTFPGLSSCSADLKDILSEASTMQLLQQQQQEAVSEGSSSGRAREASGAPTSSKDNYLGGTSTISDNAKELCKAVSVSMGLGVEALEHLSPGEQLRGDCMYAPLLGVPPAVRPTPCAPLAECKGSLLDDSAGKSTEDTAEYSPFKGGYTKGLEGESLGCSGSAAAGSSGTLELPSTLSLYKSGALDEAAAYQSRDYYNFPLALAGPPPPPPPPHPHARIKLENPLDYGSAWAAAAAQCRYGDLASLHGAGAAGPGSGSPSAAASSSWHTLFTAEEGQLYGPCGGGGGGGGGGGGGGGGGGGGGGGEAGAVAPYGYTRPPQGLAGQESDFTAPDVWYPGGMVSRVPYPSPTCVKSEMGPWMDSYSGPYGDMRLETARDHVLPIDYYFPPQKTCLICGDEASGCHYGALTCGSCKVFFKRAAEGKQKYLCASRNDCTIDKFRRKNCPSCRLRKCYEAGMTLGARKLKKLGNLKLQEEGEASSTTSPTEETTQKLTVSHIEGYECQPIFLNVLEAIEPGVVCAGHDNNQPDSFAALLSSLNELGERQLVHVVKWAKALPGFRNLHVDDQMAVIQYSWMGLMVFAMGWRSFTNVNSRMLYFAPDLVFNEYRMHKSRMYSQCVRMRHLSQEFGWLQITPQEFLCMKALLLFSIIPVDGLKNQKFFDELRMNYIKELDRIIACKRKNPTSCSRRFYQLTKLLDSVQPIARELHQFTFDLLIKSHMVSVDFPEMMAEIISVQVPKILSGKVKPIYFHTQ
In short: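 Sixteen-hour cell assay: Venus halves fused to AR and SRC-1 in HEK293T report binding. Images at 488/635 nm give an N/C ratio in the 488 nm channel over ≥400 cells, analysed as signal increase over DMSO.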

[8] = target: Androgen Receptor/SRC-1 Co-activator, AR (gene 367) (UniProt P10275); assay: OT_AR_ARSRC1_0480: Odyssey Thera (OT) 8-hour HEK293T Protein-Complementation Assay for Androgen Receptor/SRC-1 Co-activator (AID 2283354);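 note: hits raise the complementation signal above DMSO so AC50 marks enhancers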
In short: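 Reconstituted split-Venus YFP signal from AR–SRC-1 interaction, read by imaging 8 h post-dose in stable HEK293T lines. The 488 nm nucleus-to-cytoplasm ratio (≥400 cells/image) was fitted upward against DMSO.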

[9] = target: human Thyroid Receptor Alpha (TRa), THRA (gene 7067) (UniProt P10827); assay: NVS_NR_hTRa_Antagonist: NovaScreen (NVS) Nuclear Receptor Binding Assay for human Thyroid Receptor Alpha Antagonism (TRa) (AID 2283362);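 note: activity is loss of signal relative to DMSO baseline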
In short: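 Cell-free AlphaLISA chemiluminescent binding read 1 h after dosing, antagonist mode; signal loss versus DMSO baseline. Primary screen in duplicate at 25 uM, then concentration series for actives.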

[10] = target: Nuclear receptor subfamily 1 group I member 2 (Homo sapiens) (UniProt O75469); assay: NVS_NR_hPXR: NovaScreen (NVS) Nuclear Receptor Binding Assay for human Pregnane X Receptor (PXR) (AID 2283365);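 note: a drop in FRET signal versus DMSO baseline means the compound binds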
Chain of Nuclear receptor subfamily 1 group I member 2 (Homo sapiens) (O75469 whole entry, looked up): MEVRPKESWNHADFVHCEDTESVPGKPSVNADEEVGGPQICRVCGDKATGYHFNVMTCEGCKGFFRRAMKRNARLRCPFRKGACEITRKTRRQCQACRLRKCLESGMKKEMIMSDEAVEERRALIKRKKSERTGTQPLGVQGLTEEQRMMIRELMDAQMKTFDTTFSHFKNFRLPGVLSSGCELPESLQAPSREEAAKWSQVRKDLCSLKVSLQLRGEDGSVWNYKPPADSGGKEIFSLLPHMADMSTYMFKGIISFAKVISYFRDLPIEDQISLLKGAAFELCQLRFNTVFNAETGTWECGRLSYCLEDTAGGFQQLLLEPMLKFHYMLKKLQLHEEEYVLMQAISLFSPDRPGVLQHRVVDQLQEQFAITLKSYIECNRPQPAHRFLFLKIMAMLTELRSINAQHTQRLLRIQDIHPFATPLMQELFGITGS
In short: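 Cell-free TR-FRET binding assay with extracted human PXR protein, read 2 h after dosing. Primary screen run in duplicate at 25 uM, actives followed in concentration series; loss of signal fitted against DMSO baseline.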

[11] = target: rat Mineralocorticoid Receptor (MR), Nr3c2 (gene 25672) (UniProt P22199); assay: NVS_NR_rMR: NovaScreen (NVS) Nuclear Receptor Binding Assay for rat Mineralocorticoid Receptor (MR) (AID 2283355)
Chain of rat Mineralocorticoid Receptor (MR), Nr3c2 (gene 25672) (P22199 whole entry, looked up): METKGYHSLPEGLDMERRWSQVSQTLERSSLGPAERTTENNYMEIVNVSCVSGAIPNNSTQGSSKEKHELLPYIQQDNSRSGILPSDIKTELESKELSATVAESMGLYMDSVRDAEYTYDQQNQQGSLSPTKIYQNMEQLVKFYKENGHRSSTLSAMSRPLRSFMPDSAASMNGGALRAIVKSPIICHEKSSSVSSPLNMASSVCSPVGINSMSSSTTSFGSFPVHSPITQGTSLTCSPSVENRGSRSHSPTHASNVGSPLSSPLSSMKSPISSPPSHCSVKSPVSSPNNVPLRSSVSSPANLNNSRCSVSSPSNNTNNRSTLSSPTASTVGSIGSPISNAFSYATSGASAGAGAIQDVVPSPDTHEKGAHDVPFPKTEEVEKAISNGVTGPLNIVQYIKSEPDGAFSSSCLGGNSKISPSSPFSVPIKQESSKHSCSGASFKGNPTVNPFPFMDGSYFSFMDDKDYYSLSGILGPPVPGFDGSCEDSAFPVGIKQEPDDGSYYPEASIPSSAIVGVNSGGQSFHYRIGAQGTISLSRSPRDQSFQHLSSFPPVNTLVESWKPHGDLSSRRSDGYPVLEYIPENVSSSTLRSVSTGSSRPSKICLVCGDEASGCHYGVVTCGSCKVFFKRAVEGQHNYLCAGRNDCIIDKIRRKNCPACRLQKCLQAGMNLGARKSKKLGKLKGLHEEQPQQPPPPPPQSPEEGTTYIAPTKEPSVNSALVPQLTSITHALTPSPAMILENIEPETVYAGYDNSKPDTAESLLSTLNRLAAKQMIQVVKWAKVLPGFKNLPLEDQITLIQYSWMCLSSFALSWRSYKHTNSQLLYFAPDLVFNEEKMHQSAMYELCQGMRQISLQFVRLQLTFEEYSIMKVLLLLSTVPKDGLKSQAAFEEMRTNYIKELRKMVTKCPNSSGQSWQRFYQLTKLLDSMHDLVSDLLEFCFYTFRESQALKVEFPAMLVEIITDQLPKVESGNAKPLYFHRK
In short: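 Primary HTS ran in duplicate at a single 25 uM concentration, with concentration-series follow-up for actives. Receptor source: adrenalectomized rat brain supernatant, cell-free. Radioligand displacement read by scintillation at 24 h, relative to DMSO baseline.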

[12] = target: Retinoic acid receptor alpha (Homo sapiens) (UniProt P10276); assay: NVS_NR_hRAR_Antagonist: NovaScreen (NVS) Nuclear Receptor Binding Assay for human Retinoic Acid Alpha Receptor Antagonism (RAR) (AID 2283358)
In short: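 RARalpha antagonism was read by TR-FRET as loss of binding signal versus DMSO, 2 h after chemical addition, in a biochemical format. Single-concentration duplicates (25 uM) were run first, and actives were retested in concentration series.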

[13] = target: human Peroxisome Proliferator-activated Receptor alpha (PPARa), PPARA (gene 5465) (UniProt Q07869); assay: NVS_NR_hPPARa: NovaScreen (NVS) Nuclear Receptor Binding Assay for human Peroxisome Proliferator-activated Receptor alpha (PPARa) (AID 2283359);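 note: activity means loss of TR-FRET signal versus DMSO baseline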
In short: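 Loss of TR-FRET binding signal relative to DMSO was measured 1 h after chemical addition to extracted receptor protein. Chemicals were first tested in duplicate at 25 uM, and actives were followed up in concentration series.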

[14] = target: rat Androgen Receptor (AR), Ar (gene 24208) (UniProt P15207); assay: NVS_NR_rAR: NovaScreen (NVS) Nuclear Receptor Binding Assay for rat Androgen Receptor (AR) (AID 2283366)
In short: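 Actives from a duplicate single-concentration (25 uM) primary run went on to concentration series. Displacement of radioligand was counted by filtration and scintillation, 18 h post-dose, using prostate extracts from testosterone-pretreated rats, with DMSO as baseline.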

[15] = target: rat Serotonin Transporter (SERT), Slc6a4 (gene 25553) (UniProt P31652); assay: NVS_TR_rSERT: NovaScreen (NVS) Transporter Assay for rat Serotonin Transporter (SERT) (AID 2283375)
In short: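 Rat forebrain membranes; radioligand displacement at SERT read by filter-based scintillation counting, 1 h after dosing. Screened in duplicate at 25 uM, actives then run in concentration series; loss of signal versus DMSO baseline.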

For `CC=C1CC2C=CC1C2` (stereo not drawn), the outcome [1] was “inactive” and the outcome [2] was “inactive”.
`O=S(=O)(O)c1ccccc1C=Cc1ccc(-c2ccc(C=Cc3ccccc3S(=O)(=O)O)cc2)cc1` was tested, and the outcome [1] was “inactive”, the outcome [3] was “inactive” and the AC50 [2] was 65.5 µM (active). The AC50 [4] was 12.1 µM (active), the AC50 [5] was 3.61 µM (active) and the outcome [6] was “inactive”.
`CCCc1ccc(OC)cc1` was tested, and the outcome [1] was “inactive”, the outcome [7] was “inactive” and the outcome [8] was “inactive”. For the same molecule, the outcome [2] was “inactive”.
With `Cc1ccc(N/N=c2\c(=O)cc/c(=N/Nc3ccc(S(=O)(=O)O)cc3)c2=O)c(C)c1` the outcome [1] was “inactive”, the outcome [2] was “inactive” and the AC50 [9] was 18.6 µM (active). For the same molecule, the AC50 [10] was 2.79 µM (active) and the AC50 [6] was 16 µM (active).
For `CC(C)=CCC[C@H](C)CCO`, the outcome [1] was “inactive”, the outcome [7] was “inactive” and the outcome [8] was “inactive”. The outcome [2] was “inactive”.
For `CNC(=S)NN`, the outcome [1] was “inactive”.
With `C=C1C2CCC(C2)C1(C)C` (stereo not drawn) the outcome [1] was “inactive” and the outcome [3] was “inactive”.
`O=c1cc(-c2ccccc2)oc2ccccc12` was tested, and the outcome [1] was “inactive”, the outcome [7] was “inactive” and the outcome [8] was “inactive”. For the same molecule, the outcome [2] was “inactive”, the outcome [10] was “inactive” and the outcome [6] was “inactive”.
With `Cn1c([N+](=O)[O-])cnc1COC(N)=O` the outcome [1] was “inactive”, the outcome [3] was “inactive” and the outcome [2] was “inactive”.
With `CC(C)(C)c1ccc(N)cc1` the outcome [1] was “inactive”, the outcome [3] was “inactive” and the outcome [2] was “inactive”.
For `CC(C)c1ccc2cc(C(C)C)ccc2c1`, the outcome [1] was “inactive”, the outcome [7] was “inactive” and the outcome [8] was “inactive”. The outcome [2] was “inactive”.
With `CC(C)(C)c1ccc(-c2ccc(C(C)(C)C)cc2)cc1` the outcome [1] was “inactive”, the AC50 [7] was 77.8 µM (active) and the outcome [8] was “inactive”. For the same molecule, the outcome [2] was “inactive”.
In the case of `c1c[nH]cn1`, the outcome [1] was “inactive”.
For `CC(C)(C)c1ccc(OC(=O)c2ccccc2O)cc1`, the AC50 [1] was 58.9 µM (active) and the outcome [2] was “inactive”.
With `O=C(c1ccccc1)C1CCC1` the outcome [1] was “inactive” and the outcome [2] was “inactive”.
In the case of `CCOC(=O)Cc1cccc2ccccc12`, the AC50 [1] was 61.7 µM (active) and the outcome [2] was “inactive”.
In the case of `CC1=CC[C@H]2C[C@@H]1C2(C)C`, the outcome [1] was “inactive” and the outcome [2] was “inactive”.
`O=C(O)CCCC[C@@H]1SC[C@@H]2NC(=O)N[C@@H]21` was tested, and the outcome [1] was “inactive”, the outcome [3] was “inactive” and the outcome [2] was “inactive”.
`CCCCCCCOC(=O)CCC` was tested, and the outcome [1] was “inactive”, the outcome [11] was “inactive” and the outcome [2] was “inactive”.
In the case of `Oc1ccc(Cl)cc1Cc1cc(Cl)ccc1O`, the AC50 [1] was 11.9 µM (active), the AC50 [7] was 29.6 µM (active) and the AC50 [8] was 55.5 µM (active). The AC50 [2] was 11.9 µM (active), the outcome [12] was “inactive” and the AC50 [13] was 14 µM (active). The AC50 [5] was 2.65 µM (active), the AC50 [10] was 16.8 µM (active) and the AC50 [14] was 1.42 µM (active). The AC50 [6] was 25 µM (active).
With `c1ccc2c(c1)ccc1cc3c(ccc4ccccc43)cc12` the outcome [5] was “inactive”.
In the case of `CC(C)(c1cc(Br)c(OCCO)c(Br)c1)c1cc(Br)c(OCCO)c(Br)c1`, the outcome [11] was “inactive” and the AC50 [15] was 2.88 µM (active).
With `O=C1C(N(CO)C(=O)NCO)N(CO)C(=O)N1CO` (stereo not drawn) the outcome [2] was “inactive”.
